# The campaign covered roughly 220,000 compounds. About 16,000 (7.3%) were called active. About 25% were inconclusive and are not listed. The sample holds actives, similar compounds and a random draw of the others, so the mix is not that of the screen. A number with no mark means an inactive call. The call rests on the fitted dose curve; in most records, active means well fitted inhibition curve with a large enough effect (not every such curve was filed as active); inconclusive means small, poorly fitted or top-dose-only effect, or another doubt; inactive means no such curve, though single readings can be large or run the other way.
# Target: Aldehyde dehydrogenase 1A1 (Homo sapiens) (UniProt P00352)
# Sequence (P00352 whole entry, looked up): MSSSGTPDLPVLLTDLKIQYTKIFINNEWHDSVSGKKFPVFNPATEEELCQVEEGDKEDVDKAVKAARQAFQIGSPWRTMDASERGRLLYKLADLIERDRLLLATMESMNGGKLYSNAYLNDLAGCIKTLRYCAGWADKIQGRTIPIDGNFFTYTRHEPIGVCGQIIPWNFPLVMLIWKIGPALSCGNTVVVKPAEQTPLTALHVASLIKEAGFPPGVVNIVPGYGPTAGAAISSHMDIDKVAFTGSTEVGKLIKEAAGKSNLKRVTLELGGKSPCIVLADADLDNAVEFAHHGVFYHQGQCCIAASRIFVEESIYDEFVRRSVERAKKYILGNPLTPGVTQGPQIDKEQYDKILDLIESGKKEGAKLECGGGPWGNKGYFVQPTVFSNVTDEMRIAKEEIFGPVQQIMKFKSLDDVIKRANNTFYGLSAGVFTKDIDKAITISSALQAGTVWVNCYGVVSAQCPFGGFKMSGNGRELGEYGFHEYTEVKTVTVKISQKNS
# Assay: qHTS Assay for Inhibitors of Aldehyde Dehydrogenase 1 (ALDH1A1);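 on activity, negative = inhibition: plate controls were no enzyme wells and a reference inhibitor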
# Conditions: Purified ALDH1A1, NADH fluorescence, propionaldehyde substrate; series mostly up to 75.3 µM; activity, negative = inhibition: at the top concentration
# Potency means the concentration at half of the fitted maximal effect.
Compound,"activity, negative = inhibition",Potency
COc1cc(C2CC(=O)N3CN(Cc4ccccc4)CSC3=C2C#N)ccc1OCc1ccccc1 (stereo not given),,10 µM (active)
CN=C1C=C/C(=N/N=c2\ccn(O)cc2C)C=C1C,-3.17%,
O=C(c1ccc(Cl)cc1)c1cnc(Nc2ccccc2)s1,9.26%,
COC(=O)C(=Nc1ccccc1)/C(C(=O)C(=O)N(C)c1ccccc1)=C(\O)c1ccc(Cl)cc1,,25.1 µM (active)
CC(=O)NC1C(OCc2ccccc2)OC(COC(C)=O)C(OC(C)=O)C1OC(C)=O (stereo not given),13.5%,
Cc1ccc(S(=O)(=O)NC(=O)N2CCCN(Cc3ccc(F)cc3)CC2)cc1,8.46%,
CN1CCN(C(=O)C2=C[C@H](c3ccc4c(c3)OCO4)C[C@H](OCc3ccc(CO)cc3)O2)CC1,-2.84%,
Cc1ccc(-n2c(C)cc(C(=O)CN3C(=O)C(=O)N(C4CCCC4)C3=O)c2C)cc1,1.53%,
O=c1[nH]c2c(c(=O)n1Cc1ccccc1)CCC2,-3.17%,
COc1cccc(N2C(=O)C3CCCN3C2c2ccc(F)cc2)c1 (stereo not given),-13%,
Cc1ccc(SCc2cc(=O)[nH]c(N3CCCCC3)n2)cc1,3.1%,
CC(O)CNCCOc1cccc(Oc2ccccc2)c1 (stereo not given),-2.23%,
COc1ccc(/C(=N\O)c2nccc3cc(OC)c(OC)cc23)cc1OC,14.1%,
COc1ccc(CC(NC(C)=O)C(=O)NC2CCN(C(=O)c3ccc(OC)c(OC)c3)CC2)cc1OC (stereo not given),4.43%,
O=C1/C(=C\Nc2ccccc2)CCN1c1ncccn1,,20 µM (active)
NC(CSC12CC3CC(CC(C3)C1)C2)C(=O)O (stereo not given),,12.6 µM (active)
S=C(NNC(=S)NC1CC2C=CC1C2)NC1CC2C=CC1C2 (stereo not given),,12.6 µM (active)
COc1ccccc1NC(=O)C[n+]1ccccc1,0.275%,
Cc1cccc(C)c1OCC(O)CN1CCCCC1 (stereo not given),0.0933%,
CC(Oc1ccc(Br)cc1Br)C(=O)NC1CCCC1 (stereo not given),-5.26%,
CC(=O)Nc1ccc(S(=O)(=O)N(C)c2ccc(OCC(=O)OCC(=O)N3CCCCC3)cc2)cc1,-2.1%,
Cc1c(Cl)cnc(NC(=O)COC(=O)c2ccc(S(=O)(=O)NCc3ccco3)cc2)c1Cl,,inactive
CC(C)(C)c1ccc(/C=C2\Oc3c(ccc(O)c3CN3CCN(CCO)CC3)C2=O)cc1,-12.5%,
CCn1cc(CN2CCCC(CNS(=O)(=O)Cc3ccccc3)C2)cn1 (stereo not given),5.21%,

Compound,"activity, negative = inhibition",Potency
Cc1nnc(SCCCn2c(N3CCCCC3)nc3c2c(=O)[nH]c(=O)n3C)s1,,14.1 µM (active)
CN(C)C=NC(=O)c1cccn1-c1ncc(C(F)(F)F)cc1Cl,4.08%,
CSCCC(=O)N1CCCC(CNC(=O)c2ccccc2Cl)C1 (stereo not given),5.62%,
C=CCN(C(=O)c1cc(C)cc(C)c1)C1(C(=O)Nc2ccccc2)CCN(C(C)C)CC1,,inactive
COc1ccc(CCN(C(=O)COc2ccccc2)c2nc(-c3ccccc3)cs2)cc1OC,-1.23%,
O=C(N/N=C/c1ccc(OCc2ccccc2)cc1)c1ccc(O)cc1,12.2%,
COc1ccc(N2CCN(C(=O)CNC(=O)c3ccc(C(C)(C)C)cc3)CC2)cc1,-14.7%,
Cn1c(SCC(=O)Nc2ccc(Br)cc2F)nnc1-c1ccco1,-4.47%,
Cc1ccc(OCc2n[nH]c(=S)n2-c2ccc(C)cc2)cc1,9.12%,
Cc1ccc(NN=Nc2nc3c([nH]2)c(=O)n(C)c(=O)n3C)cc1,,7.94 µM (active)
S=c1[nH]nc(-c2ccncc2)n1/N=C/c1ccccc1Cl,-2.83%,
CC(=O)NC(Cc1ccc(F)c(F)c1)C(=O)NC1CCN(c2nnnn2-c2ccccc2)CC1 (stereo not given),,3.16 µM (active)
COc1ccc(N2C(=O)C(Cc3ccccc3)NC2=S)cc1 (stereo not given),14.4%,
CCSc1ccccc1C(=O)Nc1ccc2c(c1)OCO2,-6.99%,
CN(C)c1ccc(C2Nc3ccccc3C(=O)N2NS(=O)(=O)c2ccccc2)cc1 (stereo not given),,25.1 µM (active)
COc1ccc(C(CCN(Cc2ccc(OC)c(OC)c2)C(=O)CCl)c2ccccc2)cc1 (stereo not given),,3.55 µM (active)
O=C(NNC(=S)Nc1ccc(Br)cc1Cl)c1ccco1,,12.6 µM (active)
COc1ccccc1OCCC(=O)OCC(=O)NCc1ccccc1,-5.5%,
O=C(CCN1C(=O)/C(=C/c2cccs2)SC1=S)NNC(=O)c1cccc(O)c1,1.24%,
O=C(Cc1ccc([N+](=O)[O-])cc1)N/N=C/c1ccco1,-3.71%,
CCOC(=O)CN(C)Cc1c[nH]c2ccccc12,,22.4 µM (active)
CC(C)NC(=O)c1ccc(Cl)cc1Cl,-1.33%,
Cc1ccc(C)c(NC(=S)NCC(c2cccnc2)N2CCOCC2)c1 (stereo not given),-2.08%,
O=C(COc1ccc(S(=O)(=O)NCCc2ccccc2)cc1)N1CCCC1,-1.53%,

Compound,"activity, negative = inhibition",Potency
Cc1ccc(N2C(=O)C(NC(=O)c3c(F)cccc3F)(C(F)(F)F)C3=C2CC(C)(C)CC3=O)cc1 (stereo not given),-7.84%,
CC(C)C1=CC2=CC[C@H]3[C@](C)(C(=O)O)CCC[C@]3(C)C2CC1 (stereo not given in full),-11%,
CS(=O)(=O)N(CC(=O)NCc1ccco1)c1ccc2c(c1)OCO2,-0.792%,
COc1ccc(CCNC(=O)c2cc3sccc3n2C)cc1OC,-13.6%,
CC(C)NC(=O)NC(=O)COC(=O)c1ccc(NC(=O)CC#N)cc1,6.29%,
COc1ccc(NC(=O)Cn2c(-c3ccc(OC)cc3)cn(-c3ccc(C)cc3)c2=O)cc1,,15.8 µM (active)
CCCNC(=S)N1CCCC(c2nc3ccccc3[nH]2)C1 (stereo not given),9.56%,
CC1CCN(c2nc3c(c(=O)[nH]c(=O)n3C)n2CCCc2ccccc2)CC1,,31.6 µM (active)
Cc1cc(Cl)ccc1OCc1nc(-c2ccncc2)no1,6.39%,
CCOc1cc(/C=C2/C(=N)N3OC(C)=CC3=NC2=O)ccc1OC,16.1%,
CN(CC(=O)N1CCN(c2ccccc2)CC1)S(=O)(=O)c1cccs1,7.8%,
CCN(CC)S(=O)(=O)c1cccc(C(=O)Nc2ccccc2)c1,-7.46%,
S=C(Nc1cccc(Cl)c1)Nc1ccc2cn[nH]c2c1,,28.2 µM (active)
O=C(c1ccncc1)c1ccc([N+](=O)[O-])cc1,1.62%,
COc1cccc(CNC(=O)CCC2CCCN(C(=O)c3cc(C)[nH]n3)C2)c1 (stereo not given),-5.25%,
CCN(CCn1cccn1)C(=O)CC1C(=O)NCCN1Cc1cccc(OC)c1OC (stereo not given),0.331%,
COc1ccccc1C1CCN(C(=S)Nc2ccc(Br)cc2)CC1,-10.1%,
COC(=O)C1=C(C)OC(N)=C(C#N)C1c1cc(OC)ccc1OC (stereo not given),3.09%,
FC(F)(F)c1cc(-c2ccco2)nc(N2CCOCC2)n1,0.194%,
C=CCn1c(CCNC(=O)c2ccccc2F)nnc1SCC(=O)Nc1ccc(OC)cc1,-11.5%,
CN(C(=O)COc1ncnc2c1cnn2-c1ccccc1)C1CCCCC1,-9.75%,
O=C(NC1(C(F)(F)F)NC(=O)N(C2CCCCC2)C1=O)c1ccco1 (stereo not given),2.2%,
